High-throughput results deposited in PubChem by National Center for Advancing Translational Sciences (NCATS).
The list is not random: actives were taken first. Their share in the collection is about 10%.
KB-V1 MDR tox: qHTS assay for MDR1-selective chemotherapeutics: Primary screen using the drug-selected MDR subline cells KB-V1; Potency, µM (series often up to 46.1 µM), usual class: cytotoxic; KB-V1 MDR cells viability, CellTiter-Glo, 72 h; 3.4% of 400,000 active; also: % is scaled to controls: 0 for no effect and ±100 for the full control effect; nearly all actives have a fitted effect of over 60% in size
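KB-V1 MDR subline cells in DMEM (phenol-red free, 10% FBS) exposed to compounds in qHTS concentration series for 72 h at 37 degrees C. Viability read by CellTiter-Glo luminescence; concentration-effect curves fitted after normalization and correction.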
VP16 counter: VP16 counterscreen qHTS for inhibitors of ROR gamma transcriptional activity; Drosophila S2 Gal4-VP16 UAS-luciferase, luminescence, 20 h; Potency, µM (top dose mostly 53.6 µM), inactives show at the highest dose activity, negative = inhibition, usual class: inhibitors; 3.5% of 310,000 active; AID 2546, 2010;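 also: Gal4-VP16 expression switched on by copper sulfate through the metallothionein promoter; % is scaled to controls: 0 for no effect and ±100 for the full control effect; nearly all actives have a fitted effect of over 50% in size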
RORgamma inh: qHTS for inhibitors of ROR gamma transcriptional activity | AID 2551, 2010 | Drosophila S2 Gal4-RORgamma UAS-luciferase reporter, 20 h | Potency, µM (highest dose often 53.6 µM), for the others: top-dose activity change, negative = inhibition, usual class: inhibitors | Nuclear receptor ROR-gamma (Mus musculus), P51450 | 5.4% of 310,000 active; also: % is scaled to controls: 0 for no effect and ±100 for the full control effect; nearly all actives have a fitted effect of over 60% in size
Target sequence (P51450 whole entry, looked up, the tested form may be a part): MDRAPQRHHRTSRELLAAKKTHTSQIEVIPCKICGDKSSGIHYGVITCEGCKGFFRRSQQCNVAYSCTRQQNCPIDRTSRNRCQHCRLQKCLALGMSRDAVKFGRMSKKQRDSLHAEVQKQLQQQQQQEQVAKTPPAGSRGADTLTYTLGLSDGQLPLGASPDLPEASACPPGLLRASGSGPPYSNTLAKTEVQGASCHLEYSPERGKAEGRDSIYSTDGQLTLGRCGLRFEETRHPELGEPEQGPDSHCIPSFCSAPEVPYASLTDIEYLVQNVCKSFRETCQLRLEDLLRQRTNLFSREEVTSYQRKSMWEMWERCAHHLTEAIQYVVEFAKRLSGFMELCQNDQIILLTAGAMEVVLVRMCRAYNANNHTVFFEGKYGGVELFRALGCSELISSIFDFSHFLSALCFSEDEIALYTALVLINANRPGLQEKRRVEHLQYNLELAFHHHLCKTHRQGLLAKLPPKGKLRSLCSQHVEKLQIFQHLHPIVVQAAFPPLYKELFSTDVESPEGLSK
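Drosophila Schneider cells stably carrying a metallothionein-driven Gal4 DBD–ROR gamma fusion and a UAS-Photinus luciferase reporter were exposed to compound for 1 hr, then induced with copper sulfate (700 uM final) for 20 hr at ambient temperature before luminescence reading.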
MCF10A rereplic: A quantitative high throughput screen for small molecules that induce DNA re-replication in MCF 10a normal breast cells; AID 624296, 2012; 2.9% of 350,000 active; MCF 10A DNA re-replication, Hoechst nuclear intensity, 48 h; Potency, µM (titrated, usually from 46.1 µM), for the others: at the top dose activity, positive = re-replication, hits mostly activators; also: % of control where 0% means no effect; nearly all actives have a fitted effect of over 50% in size
SW480 rerep: A quantitative high throughput screen for small molecules that induce DNA re-replication in SW480 colon adenocarcinoma cells; 1.8% of 340,000 active; Potency, µM (doses to about 46.1 µM), inactives show at the highest dose re-replication activation, hits mostly activators; SW480 DNA re-replication, Hoechst DNA content imaging, 48 h; also: % of control where 0% means no effect; nearly all actives have a fitted effect of over 55% in size
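Cells (250 per well) received 23 nL compound or DMSO by pin tool and were kept 48 hr at 37 C, 5% CO2. Nuclei were then stained with Hoechst for 40 min and scanned for DNA content.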
KB-3-1 cytotox: qHTS assay for MDR1-selective chemotherapeutics: Primary screen using the parental adenocarcinoma cell KB-3-1; KB-3-1 viability, CellTiter-Glo ATP luminescence, 72 h; Potency, µM (top dose mostly 46.1 µM), actives largely listed as cytotoxic; 1.4% of 400,000 active; AID 1347075, 2019; also: % is scaled to controls: 0 for no effect and ±100 for the full control effect; nearly all actives have a fitted effect of over 60% in size
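Multi-concentration cytotoxicity screen in KB-3-1 cells grown in DMEM lacking phenol red with 10% FBS. After 72 h at 37 °C with compound, ATP-dependent luminescence was recorded.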
* marks the source's active call; other numbers are inactive results; i = inactive; u = inconclusive; x = no result given; ! = not active in a repeat; [ ] = dose if it differs, or a comment. Calls follow the shape of the dose curve; as a rule, active = well fitted curve in the direction sought with a large enough effect; inconclusive = small, poorly fitted or top-dose-only effect, or another doubt; inactive = no such curve, though single readings can be large; an effect the other way counts as inactive or inconclusive. Potency is read from the fitted curve at half-maximal effect.

SMILES	KB-V1 MDR tox	VP16 counter	RORgamma inh	MCF10A rereplic	SW480 rerep	KB-3-1 cytotox
CC1(C)CC(=O)c2cc(OCC(=O)N3CCCCCC3)ccc2O1	18µM*	-2%	34%	9%	-12%	i
S=C(NCc1ccco1)Nc1ccccn1	i	13µM*	1.8µM*	-2%	-3%	i
CCC(C)(C)n1nnnc1C(C(C)C)N(CCN1CCOCC1)Cc1cc2cccc(C)c2[nH]c1=O (centres undefined)	15µM*	6%	-18%	4%	3%	i
CC(=O)c1ccc2noc(-c3ccc(Cl)cc3)c2c1	i	-2%	u	u	16µM*	i
COC(=O)C(c1ccccc1Cl)N1CCc2sccc2C1 (centres undefined)	x	u	3.5µM*!	11%	5%	x
CC(=O)O[C@H]1CC[C@H]2[C@@H]3CCc4cc(O)ccc4[C@H]3CC[C@]12C	15µM*	u	-13%	u	u	u
COC(=O)c1ccc(COc2ccccc2/C=C(\C#N)C(=O)Nc2c(C)cccc2C)cc1	u	u	u	8.2µM*	24%	u
Cc1ncc(CO)c2c1Oc1nc(-c3ccccc3)nc(SCC(=O)Nc3cccc(O)c3)c1C2	i	u	0%	16µM*	u	u
O=C1NCCc2c1[nH]c1ccccc21	6.5µM*	4%	15%	5%	-3%	u
O=c1c2ccccc2ncn1Cc1ccc(Cl)cc1	i	-10%	6%	8%	3%	i
O=C(COc1ccc([N+](=O)[O-])cc1)N/N=C/c1cc([N+](=O)[O-])ccc1N1CCOCC1	16µM*	-7%	u	9%	-8%	i
COc1ccc(/C=C/C(=O)N(C)CC(=O)Nc2cccc(F)c2)cc1S(=O)(=O)N1CCCCC1	i	x	x	u	21µM*	21µM*
Cc1ccc(/C=N/N=C2/NC(=O)CS2)o1	i	u	13µM*	-5%	-7%	i
O=c1c2cc(NC(=S)NCCCN3CCC(Cc4ccccc4)CC3)ccc2nc2n1CCCCC2	u	-10%	-13%	2%	u	23µM*
N#C/C(=N/Nc1ccccc1[N+](=O)[O-])C(N)=S	i	-18%	5%	4%	-3%	i
Cc1ccc(-n2nnnc2-c2cccc(C)c2)cc1	u	-3%	9%	-2%	1%	u
Cc1ccc(S(=O)(=O)N2C[C@]3(O)C[C@@H]4C(=O)N(c5ccccc5)C(=O)[C@@H]4C[C@]3(OC(=O)Nc3cccs3)C2)cc1	i	x	x	x	x	i
Cc1sc2nc(SC3CCOC3=O)n(Cc3ccccc3)c(=O)c2c1C (centres undefined)	i	-2%	34%	3%	-15%	i
COc1ccc(C2=NCCc3cc(OC)c(OC)cc32)cc1	i	u	-27%	-56%	-72%	i
COc1ccc(Br)cc1CNC(=O)C1CCCCN1S(=O)(=O)c1ccc(F)cc1 (centres undefined)	i	x	x	x	x	i
Cc1ccc(-n2c(CC#N)n[nH]c2=S)c(C)c1	i	-11%	-41%	-1%	-8%	i
COc1ccc(C2=CC(=O)C[C@H](c3ccc(F)cc3)C2)c(OC)c1	i	x	x	u	u	i
Cc1ccc(-n2ncc(C(=O)NCCc3ccsc3)c2C2CCN(C(=O)OC(C)(C)C)CC2)c(C)c1	i	x	x	x	x	i
COc1ccc(-c2cc(C(=O)Nc3cccc(O)c3)no2)cc1	u	3.2µM*	1.4µM*	5%	-9%	i
Cc1cc(SC#N)cc(C)c1NC(=O)CCl	i	5µM*	3.5µM*	u	x	i
SMILES	KB-V1 MDR tox	VP16 counter	RORgamma inh	MCF10A rereplic	SW480 rerep	KB-3-1 cytotox
CCOc1ccc(NC(=O)CN2CCSc3ccc(S(=O)(=O)N4CCCC4)cc32)cc1	10µM*	x	x	x	x	u
COC(=O)CC1Oc2ccccc2-n2cc(-c3ccc(F)cc3)nc21 (centres undefined)	i	x	x	x	x	i
COc1ccc(-n2c(=S)[nH]c3sc4c(c3c2=O)CCN(C)C4)cc1	x	-8%	-2%	x	x	x
CCNC(=O)C1CCCN(C(=O)c2ccc(C#N)cc2)CC1 (centres undefined)	i	x	x	x	x	i
CCN(Cc1ccccc1)C(=O)c1nc(-c2cccc(F)c2)n2c1CCCCC2	i	x	x	x	x	i
CCn1c(=O)n(CC2CCC(C(=O)NC(C)C)CC2)c(=O)c2sccc21 (centres undefined)	u	x	x	x	x	i
O=C(Nc1ccc(NC(=O)c2sc3ccccc3c2Cl)cc1)c1ccco1	i	u	11%[10 µM]	12µM*	u	i
Cc1ccc(-n2ncc3c(=O)n(Cc4cccnc4)cnc32)cc1	12µM*	0%	u	-1%	-10%	18µM*
C=C1C(=O)C23CCC4C(C)(C(=O)OC)CCCC4(C)C2CCC1(O)C3 (centres undefined)	18µM*	x	x	2.3µM*	1.2µM*	u
N/C(=N\OC(=O)/C=C/c1ccccc1Cl)c1ccccn1	i	-25%[10 µM]	11µM*	4%	-5%	i
COc1ccc(Cc2nnc(NC(=O)c3cccc(C)c3)s2)cc1	i	-9%	-40%	-53%	2%	i
O=C(NNc1ccccc1)OCc1ccccc1	i	x	x	x	x	i
Cc1ccc(C)c(Cn2c(=O)cc(C(F)(F)F)c3c(C)nn(C)c32)c1	i	x	x	x	x	i
CCCC(=O)NC(c1ccco1)c1cc(Cl)c2cccnc2c1O (centres undefined)	u	3.5µM*	4µM*	u	u	i
CCOc1nc(NC2CCCCC2)nc(NC(C)(C)C)n1	i	16µM*	u	-1%	4%	i
CCc1ccccc1NC(=O)CC1S/C(=N\c2nccs2)N(CC)C1=O (centres undefined)	8.2µM*	-2%	-33%	u	2%	i
